Measurements published in PubChem BioAssay AID504339 (National Center for Advancing Translational Sciences (NCATS), 2011).
The whole screen tested about 390,000 compounds, of which about 17,000 (4.4%) were called active. Where a call stands in place of a potency, no number is given. Not shown: some 8% with an inconclusive outcome. The call rests on the fitted dose curve; in most records, active means well fitted inhibition curve with a large enough effect; inconclusive means small, poorly fitted or top-dose-only effect; inactive means no such curve, though single readings can be large or run the other way. This excerpt belongs to a sample that is enriched for actives.

Target: Lysine-specific demethylase 4A (Homo sapiens) (UniProt O75164)
Sequence (O75164 whole entry, looked up, the tested form may be a part): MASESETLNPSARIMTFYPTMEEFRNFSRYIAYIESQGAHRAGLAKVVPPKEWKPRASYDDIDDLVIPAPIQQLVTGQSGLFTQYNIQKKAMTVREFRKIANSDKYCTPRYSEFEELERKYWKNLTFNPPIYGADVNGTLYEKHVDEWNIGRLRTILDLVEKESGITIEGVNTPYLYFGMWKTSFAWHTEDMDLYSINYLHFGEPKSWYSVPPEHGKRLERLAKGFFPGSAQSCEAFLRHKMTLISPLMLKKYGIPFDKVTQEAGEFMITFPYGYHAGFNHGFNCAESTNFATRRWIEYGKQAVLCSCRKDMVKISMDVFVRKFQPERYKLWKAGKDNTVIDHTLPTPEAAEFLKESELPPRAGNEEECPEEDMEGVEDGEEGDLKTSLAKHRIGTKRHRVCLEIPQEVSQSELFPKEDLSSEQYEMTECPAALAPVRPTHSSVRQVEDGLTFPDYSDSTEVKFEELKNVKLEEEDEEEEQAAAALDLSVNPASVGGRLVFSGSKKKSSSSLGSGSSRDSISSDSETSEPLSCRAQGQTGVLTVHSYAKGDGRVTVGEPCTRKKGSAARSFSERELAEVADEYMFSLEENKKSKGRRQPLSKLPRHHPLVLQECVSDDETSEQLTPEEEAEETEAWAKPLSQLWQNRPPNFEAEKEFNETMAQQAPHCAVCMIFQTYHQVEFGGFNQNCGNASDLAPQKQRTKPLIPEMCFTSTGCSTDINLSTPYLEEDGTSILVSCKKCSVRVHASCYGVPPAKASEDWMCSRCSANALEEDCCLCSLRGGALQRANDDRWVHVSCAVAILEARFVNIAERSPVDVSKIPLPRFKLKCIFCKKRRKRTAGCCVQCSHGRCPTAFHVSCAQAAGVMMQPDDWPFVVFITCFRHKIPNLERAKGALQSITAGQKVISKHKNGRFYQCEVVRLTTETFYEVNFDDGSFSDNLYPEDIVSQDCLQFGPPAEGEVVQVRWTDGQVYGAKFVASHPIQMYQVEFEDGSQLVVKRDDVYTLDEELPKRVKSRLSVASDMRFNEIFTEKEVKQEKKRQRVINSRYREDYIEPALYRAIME
Assay: qHTS Assay for Inhibitors of JMJD2A-Tudor Domain; further: nearly all actives have a fitted effect of over 50% in size
Conditions: AlphaScreen JMJD2A-Tudor / H3K4me3 peptide binding; series mostly up to 114 µM
Potency means the concentration at half of the fitted maximal effect.

SMILES | Potency
Cc1cc(=O)n(CC(=O)Nc2cccc([N+](=O)[O-])c2)c(-n2nc(C)cc2C)n1 | inactive
Cc1cccc(-n2c(SCC(N)=O)nc3c(oc4ccccc43)c2=O)c1 | inactive
O=C(Nc1nonc1-c1ccc(Cl)cc1)c1ccco1 | inactive
Cn1c(COc2ccc(Cl)cc2)nc2ccccc2c1=O | 28.2 µM (active)
Cc1ccc(CNC(=O)c2c(O)nc3c(C)cccn3c2=O)cc1 | inactive
CC1CCCC(N2CCN(C(=O)c3ccc(F)cc3)CC2)C1 (stereo unspecified) | 10 µM (active)
Cc1noc2ncnc(NCc3ccccc3Cl)c12 | inactive
COc1ccc(CNC(=O)CS(=O)Cc2nc(-c3cccc(C)c3)oc2C)cc1 (stereo unspecified) | inactive
CC(=O)Nc1ccccc1NC(=O)c1cc(C)cc(C)c1 | 11.2 µM (active)
CCOc1ccccc1N1CCN(C(=O)c2ccc3[nH]c(C)c(C)c3c2)CC1 | 56.2 µM (active)
O=C(O)c1cccnc1Sc1ncnc2sc3c(c12)CCC3 | 31.6 µM (active)
COc1ccc(-n2c(=O)[nH]c3cc(C(=O)NCCc4ccc(OC)c(OC)c4)ccc3c2=O)c(OC)c1 | inactive
CN(Cc1cccc2ncccc12)C(=O)CC1C(=O)NCCN1Cc1ccc(F)cc1 (stereo unspecified) | inactive
O=C(Cn1c(=O)n(Cc2ccccc2)c(=O)c2sc3ccccc3c21)Nc1ccccc1F | inactive
CN(C)c1ccc(C(=O)NCC(=O)OC(C(=O)Nc2cc(C(F)(F)F)ccc2Cl)c2ccccc2)cc1 (stereo unspecified) | inactive
COc1ccccc1CNc1nc2ccc(Cl)cc2n2cnnc12 | inactive
CCOc1cc(/C=N/NC(=O)c2cccc(S(=O)(=O)N3CCOCC3)c2)ccc1OCC(=O)N(C)C | inactive
CC1(C)CCc2cc(S(=O)(=O)N3CCN(c4nc(-c5cccs5)nc5ccccc45)CC3)ccc2O1 | inactive
COC(=O)c1ccc(C(NC(=O)OCc2ccccc2)/C(C)=C/[C@@H](C)C(=O)NCc2ccc(OC)c(OC)c2)cc1 (stereo partly specified) | inactive
CCc1ccc(S(=O)(=O)N/N=C\c2ccc([N+](=O)[O-])o2)cc1 | 50.1 µM (active)
Cc1cc(=O)n(C)c(=O)n1CCCNc1ccccc1 | 7.94 µM (active)
Cc1cc(=O)c2cc(C(=O)Nc3cccc(C)c3C)ccc2[nH]1 | inactive
Cc1oc2c(C)c3oc(=O)c(CC(=O)N[C@@H](CC(C)C)C(=O)N[C@@H](Cc4ccccc4)C(=O)O)c(C)c3cc2c1C | 56.2 µM (active)
CN(C(=O)CSc1nc2ccc(NC(=O)COc3ccccc3)cc2s1)c1ccccc1 | inactive

SMILES | Potency
O=C(N/N=C/c1ccccn1)c1cccc(NC(=O)c2ccc(Cl)cc2)c1 | inactive
Cc1ccc(-c2cc(C(F)(F)F)c(C#N)c(SCC(=O)Nc3ccccc3)n2)cc1 | inactive
CCN(CC)c1nc(C#N)nc(OC)n1 | inactive
Cc1cc(C)cc(NS(=O)(=O)c2ccc(-c3cc(C)no3)s2)c1 | inactive
O=C(c1ccc(CSc2ccccc2)cc1)N1CCCCCC1 | inactive
Cc1ccc(S(=O)(=O)NCCCn2ccnc2)cc1C(=O)NC(C)C | inactive
COc1ccc(NC(=O)CCNS(=O)(=O)c2ccc3c(c2)CCCC(=O)N3)cc1Cl | inactive
O=C(CCc1nc(CN2CCN(S(=O)(=O)c3ccc(Br)cc3)CC2)no1)N1CCCCC1 | inactive
CCOCCCNC(=O)c1c(NC(=O)Cc2coc3ccc(C)cc23)sc2c1CCC2 | inactive
CCN(c1ccc(Cl)cc1)S(=O)(=O)c1nnc(NC(=O)c2ccco2)s1 | inactive
Cc1onc(-c2ccccc2Cl)c1C(=O)N(Cc1ccc(N(C)C)cc1)C(C)C | 39.8 µM (active)
COc1ccc(/C(C)=N/NC(=O)c2ccc3nc[nH]c3c2)cc1 | inactive
CCC(=O)NNc1cc(=O)c2c(=O)n(C)c(=O)n(C)c2[nH]1 | inactive
S=c1[nH]nc(-c2cccs2)n1/N=C/c1cccs1 | 10 µM (active)
Oc1ccc(/C=N/N(Cc2ccccc2)c2ccccc2)cc1 | 44.7 µM (active)
COc1cc(OC)c(C(=O)Nc2ccc(N(C)C)cc2)cc1OC | 79.4 µM (active)
COc1ccc(-c2nc3sc(CCNC(=O)C(C)(C)C)c(C)n3n2)cc1 | inactive
COC(=O)c1ccc(-c2nc3cc(NC(C)=O)ccc3o2)cc1 | inactive
CCOc1ccc2nc(N3CCCC(C(=O)Nc4cc(C)ccc4C)C3)sc2c1 (stereo unspecified) | inactive
O=c1cc(-c2ccccc2)n2c(SCc3ccccc3)nnc2[nH]1 | inactive
CCOC(=O)N1CCc2c(sc3c2c(=O)n(Cc2ccccc2)c(=O)n3CC(=O)Nc2cccc(C)c2)C1 | inactive
Cc1ccccc1CN1CCC(CNC(=O)c2c(C)oc3ncnc(N4CCCCC4)c23)CC1 | inactive
Cc1c(Cl)cccc1NC(=O)Cn1cc(C(=O)c2cccs2)c2ccccc21 | inactive
COc1ccccc1-n1c(SCC(=O)Nc2cccc(C(=O)O)c2)nnc1-c1ccccc1O | inactive

SMILES | Potency
CCOC(=O)C1CCN(C(=O)CSc2c3c(nc4ccc(Cl)cc24)CCCC3)CC1 | inactive
COc1ccc(-c2cc(-c3ccc(F)cc3)nc3c2COc2ccccc2-3)cc1 | inactive
COc1cccc(CN2CCNC(=O)C2CC(=O)N(C)CCc2ccccn2)c1 (stereo unspecified) | inactive
COCCCn1c(SCC(=O)NC2CCCC2)nnc1-c1ccccc1 | inactive
Cn1c(=O)c2c(SCC(=O)N3CCc4ccccc43)nc(-c3ccc(Cl)cc3)nc2n(C)c1=O | inactive
Cc1cc(C)cc(NC(=O)c2cnc3sc(N4CCCC4)nn3c2=O)c1 | inactive
CCc1cccc(-n2nnc(-c3nsc(NC(=O)c4ccc(C)cc4)n3)c2C)c1 | inactive
Cc1ccc(C2=C/C(=C\c3cccnc3)C(=O)O2)cc1 | inactive
Cc1nc([N+](=O)[O-])nn1C12CC3CC(CC(Br)(C3)C1)C2 | 56.2 µM (active)
O=C(CC1N=C2c3ccccc3N=C(SCc3cccc(Cl)c3)N2C1=O)NCc1ccc2c(c1)OCO2 (stereo unspecified) | inactive
Cc1ccc(-n2c(SCC(=O)c3ccccc3)nc3c([nH]c4ccccc43)c2=O)cc1 | inactive
CC(C)C12CN3CC(C(C)C)(CN(C1)C3c1ccc(OCc3ccccc3)cc1)C2=O (stereo unspecified) | inactive
CCCC(=O)C1=C(N(C)c2ccccc2)CC(C)(C)C(C(=O)OC)C1=O (stereo unspecified) | inactive
Cc1ccc(OCCCCN2CCCCC2)c(Br)c1 | 0.794 µM (active)
CC(CN1CCOCC1)c1ccccc1 (stereo unspecified) | inactive
COc1cc(NS(=O)(=O)c2ccc3c(c2)OCC(C(=O)N2CCCC2)O3)cc(OC)c1 (stereo unspecified) | inactive
O=C(Nc1ccc2nc(SCC(=O)N3CCCc4ccccc43)sc2c1)c1ccc(F)cc1 | inactive
CN(C)CCCn1c(SCc2ccc(Cl)cc2)nnc1-c1ccncc1 | 20 µM (active)
CCN(CC)c1ccc(NC(=O)Cn2nc3c(cc2=O)CCCC3)c(C)c1 | inactive
Cc1c(NC(=O)C(C)(C)C)cccc1-c1nc2ccccc2s1 | inactive
CCOc1ccc(N(CC)S(=O)(=O)N2CCCC(C(=O)NCc3ccc(SC)cc3)C2)cc1 (stereo unspecified) | inactive
Cc1ccc(N2C(=O)CC(Nc3cccc4ccccc34)C2=O)cc1 (stereo unspecified) | inactive
CCNC(=S)N(CCc1c(C)[nH]c2ccc(C)cc12)Cc1ccco1 | 63.1 µM (active)
CC1(C)NC(=O)N(CCOc2cccc(Oc3ccccc3)c2)C1=O | inactive

SMILES | Potency
Cc1ccc(Cn2ncc3c4sc(C)cc4n(C)c3c2=O)c(C)c1 | inactive
O=C(/C=C/c1ccccc1)Nc1cc(-c2nc3cc(Cl)ccc3o2)ccc1Cl | inactive
O=C(CSc1nccn1-c1ccc(F)cc1)Nc1cccc2ccccc12 | 28.2 µM (active)
Cc1ccc(Cn2c(=O)n(-c3ccc(C)cc3)c(=O)c3c2c2cc(C)ccc2n3C)cc1 | inactive
COCCNc1ncnc2c1c(-c1ccccc1)cn2-c1ccc(C)c(Cl)c1 | inactive
COc1ccc(NC(=O)CSc2nc(N)c(-c3ccccc3)c(=O)[nH]2)cc1 | inactive
CCOc1ccccc1/C=N/Nc1nc2ccccc2o1 | 17.8 µM (active)
Cn1nnnc1SCCCNCc1cccc(OCc2ccc(Cl)cc2)c1 | inactive
CCOc1ccc(CC(=O)NCCc2csc3nc(-c4ccccc4F)nn23)cc1 | inactive
NS(=O)(=O)c1ccc(NC(=O)C(=O)Nc2ccc3nc4n(c(=O)c3c2)CCCCC4)cc1 | inactive
CCCC(=O)Nc1cc(C(=O)NCc2ccc(OC)cc2)ccc1S(=O)(=O)c1ccc(Cl)cc1 | inactive
CC(=O)Nc1cccc(NC(=O)CSc2nccn2Cc2ccc3c(c2)OCO3)c1 | inactive
S=C(NCCC1=CCCCC1)Nc1ccccc1 | inactive
COc1ccccc1CNCc1cccs1 | inactive
O=C(NC(c1ccco1)c1cc(Cl)c2cccnc2c1O)c1ccccc1 (stereo unspecified) | inactive
Cc1c(NC(=O)CCCOc2ccccc2)cccc1[N+](=O)[O-] | inactive
CCc1ccc(NC(=O)c2ccc(Cn3cc([N+](=O)[O-])cn3)cc2)cc1 | inactive
O=C(CCc1nc(CN2CCN(S(=O)(=O)c3ccc(Cl)cc3)CC2)no1)N1CCCCC1 | inactive
Cc1cc(C)c2oc(C(=O)Nc3c(C(=O)Nc4ccccc4)oc4ccccc34)cc(=O)c2c1 | inactive
Cc1ccc(Cl)cc1N(C)C(=O)C1CCCN(c2ncnc3onc(-c4ccc(F)cc4)c23)C1 (stereo unspecified) | inactive
CCN1CCC2(CC1)N=C(c1ccc(F)cc1)C(=S)N2C(=O)c1ccc(C)cc1 | 31.6 µM (active)
COc1cccc(CNC(=O)CCc2nc(-c3ccc(C)cc3)no2)c1 | inactive
Cn1c(SCC(=O)C(C)(C)C)nnc1-c1ccccn1 | inactive
COc1ccc(Cn2ccnc2SCC(=O)NCc2ccco2)cc1 | inactive
